# “And” between values parts separate entries of the source, which are not always exact repeats. Equal entries are not always repeated. Some compounds were tested as several samples or in several runs, with calls that do not always agree. The source made the active and inactive calls. Cut-off read from the data, not from the text of the source, unless noted: active = inhibition above about 80%; inactive = the rest. Where a SMILES comes first, the peptide text is derived from it. The star is where a group is joined. Cbz = O=C(OCc1ccccc1)*
# How the values were obtained:
# [1] = target: NAD(+) hydrolase SARM1 (Homo sapiens) (UniProt Q6SZW1); test: blocking NAD cleavage by SARM1 SAM-TIR – cell lysate, NAD-Glo luminescence (AID 1508614;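 active = compound whose remaining NAD level is above about 45 nM, limit read from the data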;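 note: higher remaining NAD means stronger inhibition of SARM1 NADase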); conditions: SAM-TIR HEK293T lysate NADase, at 1 µM, stronger effect = higher value
# [2] = chitosan synthesis blockers in C. neoformans – flow cytometry, Cibacron Brilliant Red staining (AID 1347148; call rule not given here;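 note: compound exposure lasted three days at 37 degrees C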); conditions: Cryptococcus neoformans chitosan, stronger effect = lower value; at 10 µM unless noted
# [3] = growth inhibition, single agents and combos, LFS_MB_1R, cell-based, cisplatin or BGB combos, synergistic combos for chromothripsis tumors (AID 1671452); conditions: LFS_MB_1R medulloblastoma cells, stronger effect = higher value;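 note: cells exposed for 96 hours before readout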
# [4] = growth inhibition, single agents and combos, CRL2098, cell-based, BGB or cisplatin IC20 combos, synergistic combos for chromothripsis tumors (AID 1671454); conditions: CRL2098 osteosarcoma cells, drug combinations, stronger effect = higher value;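 note: cells exposed for 96 h before readout; 0% = vehicle DMSO and 100% = killing by high DMSO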
# [5] = growth inhibition, single agents and combos, HD-MB03, cell-based, BGB or cisplatin IC20 combos, synergistic combos for chromothripsis tumors (AID 1671455; in the data active = inhibition above about 83%;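 note: 0% = vehicle DMSO and 100% = high DMSO as cytotoxic control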); conditions: HD-MB03 medulloblastoma cells, stronger effect = higher value
# [6] = growth inhibition, single agents and combos, UWB1.289, cell-based, BGB or cisplatin combos, synergistic combos for chromothripsis tumors (AID 1671456); conditions: UWB1.289 ovarian carcinoma cells, stronger effect = higher value;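 note: cells exposed to compound for four days; 0% = vehicle DMSO and 100% = killing by high DMSO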
# [7] = growth inhibition, single agents and combos, LFS_MB_2R, cell-based, cisplatin combos, synergistic combos for chromothripsis tumors (AID 1671457); conditions: LFS_MB_2R medulloblastoma cells, stronger effect = higher value;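 note: cells exposed to compound for four days before readout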
# [8] = UWB1.289_BRCA1 ovarian cancer growth, cell-based, BGB or cisplatin combinations (AID 1671459); conditions: UWB1.289 BRCA1 ovarian carcinoma, drug combinations, stronger effect = higher value
# [9] = drug combination toxicity in non-malignant astrocytes – cell-based, BGB or cisplatin IC20 combos, cytotoxicity control for chromothriptic childhood tumor combination screen (AID 1671460); conditions: Human astrocytes, viability inhibition, drug combinations, at 0.5 µM, stronger effect = higher value;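 note: cells exposed to compounds for 96 hours before viability readout; 0% = vehicle and 100% = killing control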
# [10] = BT084 cell growth, single and combined drugs, ICGC_MB145, cisplatin and BGB IC40 combos (AID 1671461); conditions: BT084 medulloblastoma cells, drug combinations, stronger effect = higher value;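 note: cells exposed to drugs for 96 hours; 0% = vehicle DMSO and 100% = high DMSO full killing control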
# [11] = RCMB18 cell growth, single agent and combined, cisplatin and BGB IC40 combos (AID 1671462); conditions: RCMB18 medulloblastoma cells, stronger effect = higher value;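 note: cells exposed to compound for four days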
# [12] = CRL1545 cell growth, single agent and combined, cisplatin and BGB IC20 combos (AID 1671464); conditions: CRL1545 osteosarcoma cells, stronger effect = higher value;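 note: cells exposed to compound for 96 hours before readout; 0% = vehicle DMSO and 100% = high DMSO killing control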
# [13] = test system: Hepatitis C virus NS3 helicase; test: blockers of NS3h binding to ssDNA – biochemical, fluorescence polarization, LOPAC1280 library, primary screen (AID 687035; in the data active = inhibition above about 37%); conditions: Purified HCV NS3 helicase, Cy5-dT15 ssDNA binding fluorescence polarization; stronger effect = higher value; concentration not given here
# [14] = compounds altering Cy5-DNA-NS3h complex signal – biochemical, LOPAC1280, artefact control for HCV NS3 helicase inhibitor project (AID 687037; call rule not given here); conditions: Cy5-DNA-NS3h complex fluorescence interference counterscreen
# [15] = galactose survival enhancers in mitochondrial complex I cybrids – cell-based, galactose medium, ATP luminescence, primary screen (AID 1645843;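 active = z-score of at least 1.8 in each of two replicates, scored against plate mean and spread of sample wells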;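 note: positive z means more ATP and so rescue of galactose-driven cybrid death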); conditions: complex I mutant cybrid cells, 72 h, stronger effect = higher value
# [16] = compounds altering viability of human ES cells (AID 493140; call rule not given here;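 note: cells exposed to compounds for four days before counting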); conditions: human embryonic stem cell survival screen; stronger effect = higher value
# [17] = blockers of cellular phospholipid synthesis – cell-based, LOPAC library, screen 4, primary screen (AID 1347384; call rule not given here); conditions: animal cells, phospholipid biosynthesis inhibition screen; at 10 µM
# [18] = measured here: combination with BGB IC40, at 0.05 µM
# [19] = measured here: combination with cisplatin, at 0.5 µM
# [20] = measured here: combination with cisplatin, at 5 µM
# [21] = measured here: combination with BGB at IC20, at 0.5 µM
# [22] = measured here: combination with cisplatin at IC20, at 0.5 µM
# [23] = measured here: combo with BGB at IC20, at 0.5 µM
# [24] = measured here: combo with cisplatin at IC20, at 0.5 µM
# [25] = measured here: inhibition with BGB combination, at 0.05 µM
# [26] = measured here: inhibition with cisplatin combination, at 0.05 µM
# [27] = BGB combination, concentration series, at 5 µM
# [28] = cisplatin combination, concentration series, at 5 µM
# [29] = measured here: combo with BGB IC20
# [30] = measured here: combo with cisplatin IC20
# [31] = cisplatin combination, at 0.5 µM
# [32] = measured here: BGB IC40 combination 0.05 uM, at 0.05 µM
# [33] = measured here: BGB IC40 combination, at 0.05 µM
# [34] = measured here: with BGB IC20 combination, at 0.5 µM
# [35] = measured here: with cisplatin IC20 combination, at 0.5 µM
# Chain of NAD(+) hydrolase SARM1 (Homo sapiens) (Q6SZW1 whole entry, looked up): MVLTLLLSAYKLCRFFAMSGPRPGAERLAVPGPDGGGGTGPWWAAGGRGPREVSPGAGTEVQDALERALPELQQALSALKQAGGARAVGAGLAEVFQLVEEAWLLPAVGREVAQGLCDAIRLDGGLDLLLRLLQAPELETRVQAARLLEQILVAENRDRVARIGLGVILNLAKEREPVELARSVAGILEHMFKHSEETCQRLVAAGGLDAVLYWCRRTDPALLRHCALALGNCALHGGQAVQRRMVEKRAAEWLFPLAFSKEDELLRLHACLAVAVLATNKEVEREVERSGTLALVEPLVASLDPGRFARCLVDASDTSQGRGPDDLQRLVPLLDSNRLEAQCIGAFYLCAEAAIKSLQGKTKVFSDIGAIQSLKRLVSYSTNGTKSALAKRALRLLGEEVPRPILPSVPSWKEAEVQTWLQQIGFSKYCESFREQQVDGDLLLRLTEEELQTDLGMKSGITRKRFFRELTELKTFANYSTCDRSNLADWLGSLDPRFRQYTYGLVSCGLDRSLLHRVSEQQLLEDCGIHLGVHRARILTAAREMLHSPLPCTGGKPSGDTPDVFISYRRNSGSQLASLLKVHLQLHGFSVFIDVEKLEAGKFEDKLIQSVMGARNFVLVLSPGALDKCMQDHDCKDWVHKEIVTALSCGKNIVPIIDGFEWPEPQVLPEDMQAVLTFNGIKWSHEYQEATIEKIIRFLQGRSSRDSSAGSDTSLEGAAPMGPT
structure (smiles),measurement,setting,value
CC#CCn1c(N2CCC[C@@H](N)C2)nc2c1c(=O)n(Cc1nc(C)c3ccccc3n1)c(=O)n2C,remaining NAD,[1],10 nM (inactive)
CC(C)C[C@@H](C=O)NC(=O)[C@H](CC(C)C)NC(=O)[C@H](CC(C)C)NC(=O)OCc1ccccc1 (Cbz-Leu-Leu-Leu-aldehyde),fold fluorescence,[2],10.3 [at 105.1 µM] (inactive)
Cc1[nH]c2ccccc2c1CCNCc1ccc(/C=C/C(=O)NO)cc1,inhibition,[3]; at 0.5 µM,93.3% (active) and 50.3% (inactive)
same,inhibition,[3]; [18],50.6% and -33.1%
same,inhibition,[3]; [19],94.8% and 59%
same,inhibition,[3]; [20],101% and 94.7%
same,inhibition,[4]; at 0.5 µM,96% (active) and 13.2% (inactive)
same,inhibition,[4]; [21],95% and 15.5%
same,inhibition,[4]; [22],96.9% and -1.5%
same,inhibition,[5]; at 0.5 µM,99.9% (active) and 93.8% (active)
same,inhibition,[5]; [23],99.8% and 96.6%
same,inhibition,[5]; [24],99.9% and 99.7%
same,inhibition,[6]; at 0.5 µM,82.2% (active) and 51.9% (inactive)
same,inhibition,[6]; [25],27.3% and -1.85%
same,inhibition,[6]; [26],42.8% and 21.6%
same,inhibition,[7]; at 0.5 µM,91.3% (active) and 29.2% (inactive)
same,inhibition,[7]; [19],101% and 47.2%
same,inhibition,[7]; [20],109% and 98.7%
same,inhibition,[8]; [27],121% and 109%
same,inhibition,[8]; at 0.5 µM,90.3% (active) and 56.4% (inactive)
same,inhibition,[8]; [28],127% and 128%
same,inhibition,[9],101% (active) and 33.3% (inactive)
same,inhibition,[9]; [29],102% and 30.8%
same,inhibition,[9]; [30],99.8% and 22.1%
same,inhibition,[10]; at 0.5 µM,90.4% (active) and 65.9% (inactive)
same,inhibition,[10]; [31],101% and 78.2%
same,inhibition,"[10]; cisplatin combination, at 5 µM",102% and 105%
same,inhibition,[10]; [32],52.7% and 3.36%
same,inhibition,"[10]; single agent, at 5 µM",109% and 106%
same,inhibition,[11]; at 0.5 µM,91% (active) and 38.1% (inactive)
same,inhibition,"[11]; cisplatin combo, at 5 µM",99% and 97.8%
same,inhibition,[11]; [33],28.7% and -11.4%
same,inhibition,[11]; [19],95.9% and 50.4%
same,inhibition,"[11]; single agent, at 5 µM",97.1% and 93.2%
same,inhibition,[12]; at 0.5 µM,96.5% (active) and 85.3% (active)
same,inhibition,[12]; [34],95.5% and 73.9%
same,inhibition,[12]; [35],96.9% and 90.9%
same,inhibition,"[12]; single agent, at 0.05 µM",93.3% and 52.8%
same,inhibition,"[12]; single agent, at 5 µM",98.9% and 97.5%
O=C1NC(=O)/C(=C/c2ccc3c(c2)OC(F)(F)O3)S1,inhibition,[13],-5% (inactive)
same,fluorescence ratio (interference),[14],1 (inactive)
same,z-score,[15],-0.34 (inactive)
CCCCC(C)(C)[C@H](O)/C=C/[C@H]1[C@H](O)CC(=O)[C@@H]1C/C=C\CCCC(=O)O,survival,[16],68.2 (inactive)
Cn1c2ccccc2c2c3c(c4c5ccccc5n(CCC#N)c4c21)CNC3=O,fold fluorescence,[2],3.75 [at 132.1 µM] (inactive)
CN(C)c1ccc(C(=O)NCCCCCCC(=O)NO)cc1,inhibition,[3]; at 0.5 µM,32.4% (inactive)
same,inhibition,[3]; [18],-37.9%
same,inhibition,[3]; [19],63.6%
same,inhibition,[3]; [20],97.6%
same,inhibition,[4]; at 0.5 µM,-26.1% (inactive)
same,inhibition,[4]; [21],-83.1%
same,inhibition,[4]; [22],6.53%
same,inhibition,[5]; at 0.5 µM,47.5% (inactive)
same,inhibition,[5]; [23],38.6%
same,inhibition,[5]; [24],81.5%
same,inhibition,[6]; at 0.5 µM,31% (inactive)
same,inhibition,[6]; [25],-11.2%
same,inhibition,[6]; [26],3.19%
same,inhibition,[7]; at 0.5 µM,15.7% (inactive)
same,inhibition,[7]; [19],37.8%
same,inhibition,[7]; [20],95.1%
same,inhibition,[8]; [27],88.6%
same,inhibition,[8]; at 0.5 µM,35.3% (inactive)
same,inhibition,[8]; [28],103%
same,inhibition,[9],25.9% (inactive)
same,inhibition,[9]; [29],24.7%
same,inhibition,[9]; [30],16.4%
same,inhibition,[10]; at 0.5 µM,27.2% (inactive)
same,inhibition,[10]; [31],48.8%
same,inhibition,"[10]; cisplatin combination, at 5 µM",101%
same,inhibition,[10]; [32],2.96%
same,inhibition,"[10]; single agent, at 5 µM",104%
same,inhibition,[11]; at 0.5 µM,31.7% (inactive)
same,inhibition,"[11]; cisplatin combo, at 5 µM",93.3%
same,inhibition,[11]; [33],-8.02%
same,inhibition,[11]; [19],62.9%
same,inhibition,"[11]; single agent, at 5 µM",89%
same,inhibition,[12]; at 0.5 µM,76.1% (inactive)
same,inhibition,[12]; [34],71.1%
same,inhibition,[12]; [35],78%
same,inhibition,"[12]; single agent, at 0.05 µM",23%
same,inhibition,"[12]; single agent, at 5 µM",91.7%
CC(C)=CC[C@@H](O)C1=CC(=O)c2c(O)ccc(O)c2C1=O,z-score,[15],-2.24 (inactive)
O=C1NCCc2[nH]c(-c3ccncc3)cc21,outcome,[17],inactive
C[C@H]1[C@H](OC(=O)CCC(=O)O)O[C@@H]2O[C@@]3(C)CC[C@H]4[C@H](C)CC[C@@H]1[C@@]24OO3,remaining NAD,[1],10 nM (inactive)
CCCCCCCCCCCC(CC1OC(=O)C1CCCCCC)OC(=O)C(CC(C)C)NC=O (stereo not given),z-score,[15],-1.84 (inactive)

# Reference: PubChem BioAssay
